# Results as given in PubChem BioAssay (EPA / NIEHS).
# Where “and” joins values, the source holds several entries; their conditions need not be identical. Identical values can stand only once. Results filed as inconclusive are left out. A structure can be active in one record and inactive in another. Calls of active or inactive are those of the source. The calls were made as follows, unless noted: active = hit-call score of the fitted dose curve at least 0.9, where 1 is the maximum; inconclusive = response in the unintended direction; inactive = score below 0.9.
# How the values were obtained:
# [1] = biological target: human Peripheral-type Benzodiazepine Receptor (PBR), TSPO (gene 706) (UniProt P30536); test: NVS_MP_hPBR: NovaScreen (NVS) Membrane Protein Assay for human Peripheral-type Benzodiazepine Receptor (PBR) (AID 2283331);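 also: hits reduce radioligand binding relative to DMSO baseline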
# How it was run: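 Human colonic cell membranes were incubated with test chemical for 1 hour; radioligand binding was measured by filter-based scintillation counting. Primary screen ran in duplicate at 25 uM, with actives followed in concentration series; loss of signal versus DMSO baseline.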
# [2] = biological target: rat Peripheral-type Benzodiazepine Receptor (PBR), Tspo (gene 24230) (UniProt P16257); test: NVS_MP_rPBR: NovaScreen (NVS) Membrane Protein Assay for rat Peripheral-type Benzodiazepine Receptor (PBR) (AID 2283335)
# How it was run: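 Radioligand displacement, rat kidney membrane prep, 1 h exposure, filter-based scintillation read; DMSO baseline, loss-of-signal scored. Primary screen at 25 uM in duplicate, actives followed up in concentration series.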
# [3] = biological target: rat Glutamate, NMDA Agonist Site (GluNMDA), Grin1 (gene 24408) (UniProt P35439); test: NVS_LGIC_rGluNMDA_Agonist: NovaScreen (NVS) Ligand-Gated Ion Channel Assay for rat Glutamate, NMDA Agonist Site (GluNMDA) (AID 2283327)
# How it was run: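 Rat forebrain membranes, radioligand binding in the agonist-site protocol; 1 h after dosing; filter-based scintillation counting. Single-concentration duplicate screen at 25 uM, then concentration-response up to 50 uM for actives; gain-of-signal vs DMSO.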
# [4] = biological target: human Androgen Receptor (AR), AR (gene 367) (UniProt P10275); test: NVS_NR_hAR: NovaScreen (NVS) Nuclear Receptor Binding Assay for human Androgen Receptor (AR) (AID 2283332)
# How it was run: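 Actives from a duplicate 25 uM single-point screen went on to concentration series. Read-out after 20 h was scintillation counting of displaced radioligand in LnCAP extract, with DMSO as baseline.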
# [5] = biological target: Glutamate receptor ionotropic, kainate 1 (Rattus norvegicus) (UniProt P22756); test: NVS_IC_rKAR: NovaScreen (NVS) Ion Channel Assay for rat Kainic Acid Receptors (KAR) (AID 2283334; active = hit-call score of the fitted dose curve at least 0.9, where 1 is the maximum; inactive = score below 0.9)
# Method: (§1) NVS_IC_rKAR is a biochemical, single-readout assay that uses extracted gene-proteins from Rat forebrain membranes in a tissue-based cell-free assay. Measurements were taken 1 hour after chemical dosing in a 48-well plate.NVS_IC_rKAR is one of one assay component(s) measured or calculated from the NVS_IC_rKAR assay. It is designed to make measurements of radioligand binding, a form of binding reporter, as detected with scintillation counting signals by Filter-based radiodetection technology.Data from the assay component NVS_IC_rKAR was analyzed into 1 assay endpoint. This assay endpoint, NVS_IC_rKAR, was analyzed in the positive analysis fitting direction relative to DMSO as the negative control and baseline of activity. Using a type of binding reporter, loss-of-signal activity can be used to understand changes in the binding as they relate to the gene Grik1. Furthermore, this assay endpoint can be referred to as a primary readout, because the performed assay has only produced 1 assay endpoint. To generalize the intended target to other relatable targets, this assay endpoint is annotated to the ion channel intended target family, where the subfamily is ligand-gated ion channel.
# (§2) Binding assays used specific radioligands (tritiated, iodinated) with non-radioactive competitive displacement ligands in agonist or antagonist protocols (as indicated) and various reference compounds and inhibitors to titrate specific binding to receptors and transporters. Most enzyme assays (CYPs, kinases, phosphatases, proteases, HDACs) used recombinant protein and specific substrates (fluorescence mostly, some colorimetric and radioactive) and inhibitors, followed by a biochemical separation of substrate and product. All assays for the biochemical HTS were initially run in duplicate at a single concentration (10 uM for CYP450 assays and 25 uM for all others). […]
# [6] = biological target: rat Thyrotropin Releasing Hormone Receptor (TRH), Trhr (gene 25570) (UniProt Q01717); test: NVS_GPCR_rTRH: NovaScreen (NVS) G Protein-Coupled Receptor Assay for rat Thyrotropin Releasing Hormone Receptor (TRH) (AID 2283329);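 also: hit means lower bound tracer signal versus DMSO baseline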
# How it was run: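 Competitive radioligand binding on rat forebrain membrane preparations, with filtration and scintillation readout after 4 h. Primary testing in duplicate at 25 uM; actives confirmed in concentration-response. DMSO defined baseline.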
# [7] = biological target: rat Glutamate, AMPA Site (AMPA), Gria1 (gene 50592) (UniProt P19490); test: NVS_LGIC_rAMPA: NovaScreen (NVS) Ligand-Gated Ion Channel Assay for rat Glutamate, AMPA Site (AMPA) (AID 2283324)
# How it was run: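 Rat forebrain membranes; radioligand binding read 1 h after dosing by filtration and scintillation counting. Duplicate single-point screen at 25 uM, then concentration-response to 50 uM for threshold hits (e.g. 30% inhibition); loss of signal vs DMSO.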
# [8] = biological target: Voltage-gated inwardly rectifying potassium channel KCNH2 (Homo sapiens) (UniProt Q12809); test: NVS_IC_hKhERGCh: NovaScreen (NVS) Ion Channel Assay for human Potassium Channel ERG (KhERGCh) (AID 2283333)
# How it was run: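 Cell-free radioligand competition binding on hERG protein extracted from CHO cells, read by filter-based scintillation counting 0.75 h after dosing. Primary screen at 25 uM in duplicate, actives followed in concentration series. Signal loss fitted versus DMSO.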
# [9] = biological target: rat Oxytocin Receptor (OXT), Oxtr (gene 25342) (UniProt P70536); test: NVS_GPCR_rOXT: NovaScreen (NVS) G Protein-Coupled Receptor Assay for rat Oxytocin Receptor (OXT) (AID 2283330)
# Method: as §1, with “NVS_GPCR_rOXT” for “NVS_IC_rKAR”, “uterine” for “forebrain”, “plate.NVS_GPCR_rOXT” for “plate.NVS_IC_rKAR”, “NVS_GPCR_rOXT,” for “NVS_IC_rKAR,”, “Using a type of binding reporter, loss-of-signal activity can be used to understand changes in the binding as they relate to the gene Grik1.” left out, “To generalize the intended target to other relatable targets, this assay endpoint is annotated to the ion channel intended target family, where the subfamily is ligand-gated ion channel.” left out
# as §2, with “product.” for “product. All assays for the biochemical HTS were initially run in duplicate at a single concentration (10 uM for CYP450 assays and 25 uM for all others).”
# [10] = biological target: rat Gamma-Aminobutyric Acid Type A Receptor, Non-Selective (GABAR-NonSelective), Gabra1 (gene 29705) (UniProt P62813); test: NVS_LGIC_rGABAR_NonSelective: NovaScreen (NVS) Ligand-Gated Ion Channel Assay for rat Gamma-Aminobutyric Acid Type A Receptor, Non-Selective (GABAR-NonSelective) (AID 2283326)
# How it was run: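 Radioligand displacement on rat whole-brain extract, 1 h, filter scintillation readout; signal loss fitted versus DMSO. Primary screen in duplicate at 25 uM; hits (e.g. ≥30% inhibition) retested in concentration-response up to 50 uM.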
# Sequence of rat Peripheral-type Benzodiazepine Receptor (PBR), Tspo (gene 24230) (P16257 whole entry, looked up): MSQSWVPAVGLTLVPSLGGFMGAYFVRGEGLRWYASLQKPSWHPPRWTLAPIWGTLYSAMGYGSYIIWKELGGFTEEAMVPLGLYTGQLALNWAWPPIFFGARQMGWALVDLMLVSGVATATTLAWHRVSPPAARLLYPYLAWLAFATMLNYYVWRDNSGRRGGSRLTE
# Sequence of human Androgen Receptor (AR), AR (gene 367) (P10275 whole entry, looked up): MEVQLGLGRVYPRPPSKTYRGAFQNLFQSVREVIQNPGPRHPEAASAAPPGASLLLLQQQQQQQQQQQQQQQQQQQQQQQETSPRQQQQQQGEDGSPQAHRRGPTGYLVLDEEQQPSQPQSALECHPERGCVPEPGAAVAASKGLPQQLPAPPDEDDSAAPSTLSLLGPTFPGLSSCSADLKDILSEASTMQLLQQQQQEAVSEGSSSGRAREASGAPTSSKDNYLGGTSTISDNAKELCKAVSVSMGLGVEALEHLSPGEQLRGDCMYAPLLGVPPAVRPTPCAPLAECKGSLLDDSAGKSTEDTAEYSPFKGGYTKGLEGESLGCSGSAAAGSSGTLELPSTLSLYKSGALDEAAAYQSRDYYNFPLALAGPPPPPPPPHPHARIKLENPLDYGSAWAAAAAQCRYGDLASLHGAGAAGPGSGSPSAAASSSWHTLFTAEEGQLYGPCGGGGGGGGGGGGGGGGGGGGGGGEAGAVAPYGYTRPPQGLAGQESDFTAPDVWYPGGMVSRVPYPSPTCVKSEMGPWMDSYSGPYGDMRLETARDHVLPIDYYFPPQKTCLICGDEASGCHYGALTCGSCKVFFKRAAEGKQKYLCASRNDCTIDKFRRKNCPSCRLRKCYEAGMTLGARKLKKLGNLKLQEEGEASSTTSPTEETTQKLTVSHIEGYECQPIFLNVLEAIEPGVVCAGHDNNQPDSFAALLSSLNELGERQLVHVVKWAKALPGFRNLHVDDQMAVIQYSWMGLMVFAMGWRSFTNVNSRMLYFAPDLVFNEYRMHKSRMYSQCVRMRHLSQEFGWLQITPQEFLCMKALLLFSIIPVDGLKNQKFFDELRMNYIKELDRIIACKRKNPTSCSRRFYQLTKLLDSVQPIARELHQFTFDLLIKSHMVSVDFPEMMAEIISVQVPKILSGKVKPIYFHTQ
# Sequence of Glutamate receptor ionotropic, kainate 1 (Rattus norvegicus) (P22756 whole entry, looked up): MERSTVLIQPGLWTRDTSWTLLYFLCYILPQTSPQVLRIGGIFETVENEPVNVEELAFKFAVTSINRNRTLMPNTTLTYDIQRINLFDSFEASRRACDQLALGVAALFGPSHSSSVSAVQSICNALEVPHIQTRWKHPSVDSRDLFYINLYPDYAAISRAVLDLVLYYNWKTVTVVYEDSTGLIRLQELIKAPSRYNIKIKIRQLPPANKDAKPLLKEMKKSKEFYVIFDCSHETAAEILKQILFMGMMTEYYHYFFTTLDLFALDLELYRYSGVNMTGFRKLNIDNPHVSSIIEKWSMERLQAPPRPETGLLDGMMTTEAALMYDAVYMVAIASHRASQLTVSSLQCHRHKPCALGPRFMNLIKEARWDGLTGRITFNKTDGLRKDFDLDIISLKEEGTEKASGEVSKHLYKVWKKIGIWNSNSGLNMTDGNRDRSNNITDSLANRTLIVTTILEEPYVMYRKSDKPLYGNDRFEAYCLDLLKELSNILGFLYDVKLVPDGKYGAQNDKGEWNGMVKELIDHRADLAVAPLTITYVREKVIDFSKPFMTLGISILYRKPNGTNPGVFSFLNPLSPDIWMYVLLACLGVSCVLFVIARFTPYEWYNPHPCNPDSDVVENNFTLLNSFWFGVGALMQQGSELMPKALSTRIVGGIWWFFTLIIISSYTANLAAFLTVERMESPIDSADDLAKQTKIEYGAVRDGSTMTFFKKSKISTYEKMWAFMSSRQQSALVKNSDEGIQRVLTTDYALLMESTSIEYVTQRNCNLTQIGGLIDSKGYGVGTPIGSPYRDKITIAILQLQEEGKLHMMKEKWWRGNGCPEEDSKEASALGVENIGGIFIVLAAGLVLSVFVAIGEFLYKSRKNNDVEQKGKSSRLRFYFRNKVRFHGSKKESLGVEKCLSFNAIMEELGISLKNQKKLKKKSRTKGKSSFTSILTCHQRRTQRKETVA
# Sequence of rat Thyrotropin Releasing Hormone Receptor (TRH), Trhr (gene 25570) (Q01717 whole entry, looked up): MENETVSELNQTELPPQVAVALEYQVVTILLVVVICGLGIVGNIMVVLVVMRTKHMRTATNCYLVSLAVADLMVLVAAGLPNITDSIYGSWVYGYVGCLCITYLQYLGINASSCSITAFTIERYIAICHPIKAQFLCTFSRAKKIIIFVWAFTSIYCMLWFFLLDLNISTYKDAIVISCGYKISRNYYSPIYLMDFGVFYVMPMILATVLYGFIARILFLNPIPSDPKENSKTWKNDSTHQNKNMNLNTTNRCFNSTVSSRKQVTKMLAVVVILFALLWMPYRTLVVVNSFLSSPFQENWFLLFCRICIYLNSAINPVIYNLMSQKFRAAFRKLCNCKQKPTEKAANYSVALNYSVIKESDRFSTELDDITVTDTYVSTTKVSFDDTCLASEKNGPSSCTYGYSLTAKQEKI
# Sequence of Voltage-gated inwardly rectifying potassium channel KCNH2 (Homo sapiens) (Q12809 whole entry, looked up): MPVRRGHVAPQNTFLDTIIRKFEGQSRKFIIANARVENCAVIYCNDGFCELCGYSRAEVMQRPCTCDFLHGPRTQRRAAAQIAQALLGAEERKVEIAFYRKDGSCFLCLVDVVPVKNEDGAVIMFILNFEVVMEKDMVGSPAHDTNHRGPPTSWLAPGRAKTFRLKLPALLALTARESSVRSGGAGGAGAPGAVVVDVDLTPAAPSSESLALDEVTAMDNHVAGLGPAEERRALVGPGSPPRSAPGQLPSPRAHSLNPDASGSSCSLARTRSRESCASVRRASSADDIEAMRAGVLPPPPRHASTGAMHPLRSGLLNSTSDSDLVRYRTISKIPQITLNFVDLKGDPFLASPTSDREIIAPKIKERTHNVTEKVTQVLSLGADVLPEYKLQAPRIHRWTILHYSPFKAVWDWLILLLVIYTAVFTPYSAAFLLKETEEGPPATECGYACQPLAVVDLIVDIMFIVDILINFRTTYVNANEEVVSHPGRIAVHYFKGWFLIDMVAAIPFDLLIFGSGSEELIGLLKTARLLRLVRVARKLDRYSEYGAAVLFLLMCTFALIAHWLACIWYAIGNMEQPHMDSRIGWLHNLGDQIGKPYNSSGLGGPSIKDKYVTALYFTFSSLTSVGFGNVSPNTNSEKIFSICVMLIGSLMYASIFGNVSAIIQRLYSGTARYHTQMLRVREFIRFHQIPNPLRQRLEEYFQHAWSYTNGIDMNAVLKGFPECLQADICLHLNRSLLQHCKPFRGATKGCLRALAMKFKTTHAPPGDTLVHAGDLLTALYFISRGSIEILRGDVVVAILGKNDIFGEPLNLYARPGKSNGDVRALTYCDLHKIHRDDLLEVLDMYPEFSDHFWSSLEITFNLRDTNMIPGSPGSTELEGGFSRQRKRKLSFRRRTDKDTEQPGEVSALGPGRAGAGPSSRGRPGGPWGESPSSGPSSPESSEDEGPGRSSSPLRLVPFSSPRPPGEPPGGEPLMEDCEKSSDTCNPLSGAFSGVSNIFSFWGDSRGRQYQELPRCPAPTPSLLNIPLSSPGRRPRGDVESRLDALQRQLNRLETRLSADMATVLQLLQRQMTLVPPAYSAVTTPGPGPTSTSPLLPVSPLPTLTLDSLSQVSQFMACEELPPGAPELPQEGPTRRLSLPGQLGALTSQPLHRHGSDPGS
# Sequence of human Peripheral-type Benzodiazepine Receptor (PBR), TSPO (gene 706) (P30536 whole entry, looked up): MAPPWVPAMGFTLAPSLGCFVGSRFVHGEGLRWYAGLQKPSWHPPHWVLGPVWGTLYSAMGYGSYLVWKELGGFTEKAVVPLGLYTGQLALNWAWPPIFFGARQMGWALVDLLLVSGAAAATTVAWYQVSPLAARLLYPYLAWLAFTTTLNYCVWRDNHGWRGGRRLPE
# Sequence of rat Glutamate, AMPA Site (AMPA), Gria1 (gene 50592) (P19490 whole entry, looked up): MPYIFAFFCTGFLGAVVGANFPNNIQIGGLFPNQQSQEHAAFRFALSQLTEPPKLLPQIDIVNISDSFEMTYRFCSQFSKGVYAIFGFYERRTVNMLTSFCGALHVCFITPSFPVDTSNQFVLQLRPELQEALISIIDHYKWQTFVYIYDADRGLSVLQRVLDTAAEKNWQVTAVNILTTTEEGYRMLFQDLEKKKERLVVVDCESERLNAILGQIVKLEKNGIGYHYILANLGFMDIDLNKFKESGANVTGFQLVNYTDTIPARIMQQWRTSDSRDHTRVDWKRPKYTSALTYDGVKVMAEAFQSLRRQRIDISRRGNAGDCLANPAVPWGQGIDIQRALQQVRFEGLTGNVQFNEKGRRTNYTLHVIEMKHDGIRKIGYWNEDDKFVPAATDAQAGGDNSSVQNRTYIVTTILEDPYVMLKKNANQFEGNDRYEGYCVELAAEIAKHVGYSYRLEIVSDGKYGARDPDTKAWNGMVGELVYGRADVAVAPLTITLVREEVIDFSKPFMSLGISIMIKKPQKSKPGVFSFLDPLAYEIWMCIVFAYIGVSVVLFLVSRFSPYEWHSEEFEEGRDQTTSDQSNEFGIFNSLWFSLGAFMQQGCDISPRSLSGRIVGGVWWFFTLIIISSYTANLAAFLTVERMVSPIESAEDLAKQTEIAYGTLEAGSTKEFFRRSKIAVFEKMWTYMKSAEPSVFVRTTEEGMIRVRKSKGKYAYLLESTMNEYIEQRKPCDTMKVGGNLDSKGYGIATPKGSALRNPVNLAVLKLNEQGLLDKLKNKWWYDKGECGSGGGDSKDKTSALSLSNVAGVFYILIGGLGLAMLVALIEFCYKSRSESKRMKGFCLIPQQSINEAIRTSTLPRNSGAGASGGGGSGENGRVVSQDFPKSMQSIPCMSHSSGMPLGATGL
structure (smiles),measurement,setting,value
COP(=S)(OC)Oc1ccc([N+](=O)[O-])cc1,AC50,[1],19.5 µM (active)
same,AC50,[2],15.7 µM (active)
COc1nn(CSP(=S)(OC)OC)c(=O)s1,outcome,[1],inactive
same,AC50,[2],13.1 µM (active)
O=C(O)CCCOc1ccc(Cl)cc1Cl,outcome,[1],inactive
same,outcome,[2],inactive
Oc1ccc(Cl)cc1Cc1ccccc1,outcome,[3],inactive
same,AC50,[1],17.1 µM (active) [middle of 7 runs]
same,AC50,[4],7.84 µM (active) [middle of 6 runs]
same,outcome,[5],inactive
same,AC50,[2],11 µM (active) and 9.89 µM (active) and 8.7 µM (active)
same,outcome,[2],inactive
O=[N+]([O-])/N=C1\NCCN1Cc1ccc(Cl)nc1,outcome,[1],inactive
same,outcome,[2],inactive
O=[N+]([O-])c1c(Cl)c(Cl)c(Cl)c(Cl)c1Cl,outcome,[6],inactive
same,outcome,[2],inactive
COP(=O)(OC)OC=C(Cl)Cl,outcome,[1],inactive
O=S(=O)(O)C(F)(F)C(F)(F)C(F)(F)C(F)(F)C(F)(F)C(F)(F)C(F)(F)C(F)(F)F,outcome,[3],inactive
same,outcome,[2],inactive
CNC(=O)CSP(=S)(OC)OC,outcome,[1],inactive
same,outcome,[2],inactive
CCC(C)(NC(=O)c1cc(Cl)c(C)c(Cl)c1)C(=O)CCl (stereo not given),AC50,[1],25 µM (active)
same,AC50,[2],0.0105 µM (active)
Cc1cc(C)nc(NC(=O)NS(=O)(=O)c2ccccc2C(=O)OC2COC2)n1,outcome,[7],inactive
same,outcome,[8],inactive
N#Cc1c(Cl)c(Cl)c(Cl)c(C#N)c1Cl,AC50,[1],9.01 µM (active)
CC[C@H](C)[C@H]1O[C@]2(C=C[C@@H]1C)C[C@@H]1C[C@@H](C/C=C(\C)[C@@H](O[C@H]3C[C@H](OC)[C@@H](O[C@H]4C[C@H](OC)[C@@H](O)[C@H](C)O4)[C@H](C)O3)[C@@H](C)/C=C/C=C3\CO[C@@H]4[C@H](O)C(C)=C[C@@H](C(=O)O1)[C@]34O)O2 (tested in a mixture with another compound),AC50,[1],0.363 µM (active)
same,outcome,[2],inactive
CC(C)N(C(=O)COc1nnc(C(F)(F)F)s1)c1ccc(F)cc1,AC50,[1],0.27 µM (active)
same,AC50,[2],0.0248 µM (active)
COC(=O)c1ccccc1S(=O)(=O)NC(=O)Nc1nc(C)nc(OC)n1,outcome,[1],inactive
CN1CSC(=S)N(C)C1,outcome,[6],inactive
O=S1OCC2C(CO1)C1(Cl)C(Cl)=C(Cl)C2(Cl)C1(Cl)Cl (stereo not given),outcome,[1],inactive
same,outcome,[2],inactive
O=C(O)COc1ccc(Cl)cc1Cl,outcome,[1],inactive
same,outcome,[5],inactive
COP(=S)(OC)Oc1ccc(SC)c(C)c1,AC50,[1],17.4 µM (active)
same,AC50,[2],4.64 µM (active)
CCCN(CCC)c1c([N+](=O)[O-])cc(C(F)(F)F)cc1[N+](=O)[O-],outcome,[4],inactive
same,AC50,[2],16.5 µM (active)
O=C(Nc1ccccc1)Nc1cnns1,outcome,[7],inactive
same,outcome,[9],inactive
CC(C)(C)C(O)C(Oc1ccc(Cl)cc1)n1cncn1 (stereo not given),outcome,[1],inactive
same,outcome,[2],inactive
CCOc1nc(NC)nc(NC(=O)NS(=O)(=O)c2ccccc2C(=O)OC)n1,outcome,[4],inactive
CC(C)OC(=O)Nc1cccc(Cl)c1,AC50,[1],17.1 µM (active)
same,AC50,[2],4.63 µM (active)
ClC1C(Cl)C(Cl)C(Cl)C(Cl)C1Cl (stereo not given),outcome,[6],inactive
same,outcome,[1],inactive
same,outcome,[5],inactive
same,AC50,[2],14.1 µM (active)
same,outcome,[2],inactive
COc1cc(OC)nc(NC(=O)NS(=O)(=O)c2cc(NC=O)ccc2C(=O)N(C)C)n1,outcome,[8],inactive
CCC(C)Nc1c([N+](=O)[O-])cc(C(C)(C)C)cc1[N+](=O)[O-] (stereo not given),outcome,[3],inactive
CCS(=O)(=O)c1cccnc1S(=O)(=O)NC(=O)Nc1nc(OC)cc(OC)n1,outcome,[10],inactive
C#CCN1C(=O)COc2cc(F)c(N3C(=O)C4=C(CCCC4)C3=O)cc21,outcome,[6],inactive
CCN(CC)C(=O)SCc1ccc(Cl)cc1,AC50,[1],22.2 µM (active)
same,AC50,[2],13.5 µM (active)
CCOCN(C(=O)CCl)c1c(C)cccc1CC,AC50,[1],1.88 µM (active)
same,AC50,[2],1.45 µM (active)
CC1(C)C(C=C(Cl)Cl)C1C(=O)OC(C#N)c1ccc(F)c(Oc2ccccc2)c1 (stereo not given),outcome,[1],inactive
same,AC50,[2],10.8 µM (active)
O=C1c2ccccc2C(=O)N1SC(Cl)(Cl)Cl,outcome,[2],inactive
CCCN(CCOc1c(Cl)cc(Cl)cc1Cl)C(=O)n1ccnc1,outcome,[10],inactive
same,AC50,[1],2.59 µM (active)
same,AC50,[8],8.01 µM (active)
same,AC50,[2],0.0539 µM (active)
Oc1cc(Cl)ccc1Oc1ccc(Cl)cc1Cl,outcome,[1],inactive
same,AC50,[2],5.64 µM (active) and 25.5 µM (active) and 9.13 µM (active)
same,outcome,[2],inactive
